TROY signal inh = inhibitors of TROY-driven NF-kB signaling, primary screen, Q293 LMP1-TROYcd cells, NF-kB luciferase, uHTS | Q293 LMP1-TROYcd NF-kB luciferase reporter, 4 h | inhibition, % at 10 µM | 360,000 tested, 0.98% active | AID 1347056, 2019;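 active = compounds whose plate-normalised and pattern-corrected inhibition of the luciferase reporter signal at the single screening dose is 50% or more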
TWEAK-Fn14 inh = inhibitors of TWEAK-Fn14 signaling, primary screen, luciferase reporter cells, uHTS; AID 1159606, 2016; TWEAK-stimulated Fn14 reporter cells, luciferase luminescence, 8 h; inhibition, % at 10 µM; 360,000 tested, 2% active; in the data active = inhibition above about 50%
KKLEB cytotox = cytotoxicity in KKLEB CF airway cells, primary screen, cytotoxicity control for CF NF-kB inhibitor project, cell-based, uHTS, fluorescence assay plates | KKLEB CF airway cells viability, ATPlite luminescence, overnight; hits give low values; cells stimulated with P. aeruginosa culture filtrate | activity change (cytotoxicity), % at 5 µM | 360,000 tested, 0.36% active;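 active = corrected activity change at or below -50% at 5 µM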
HIF-2a inh = HIF-2a reporter inhibitors, primary screen, luminescence, 786-0 RCC cells | 786-0 RCC cells HIF-2a reporter, luciferase luminescence, overnight | 360,000 tested, 0.72% active | AID 624352, 2012 | inhibition, % at 18.8 µM;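 active = inhibition of the luminescence signal of 40% or more relative to plate controls, in a single-dose primary screen at 18.75 µM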
CF NFkB block = inhibitors of PAF-induced NF-kB signaling, primary screen, cell-based, GFP fluorescence, uHTS. inhibition, % at 5 µM. KKLEB NF-kB-GFP reporter, GFP fluorescence overnight. 360,000 tested, 0.86% active;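 active = at least 50% inhibition at 5 µM, scaled per plate between neutral and stimulator controls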;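 also: PAF is a Pseudomonas aeruginosa culture filtrate used as stimulus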
Peg3 prom inh = Peg3 promoter-driven luciferase inhibitors, primary screen, cell-based, HeLa, luciferase luminescence; AID 588405, 2011; HeLa PEG-Prom luciferase reporter, overnight; 360,000 tested, 1.7% active; inhibition, % at 20 µM;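 active = inhibition of at least 50% at 20 µM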
Of the large screens only hits and unclear results are named; the others gave an inactive call. Compounds with a hit are over-represented: about 4% of the library has one in this group of screens.

Cc1cccc(-n2c(/C=C/c3ccc([N+](=O)[O-])o3)nc3ccccc3c2=O)c1	TWEAK-Fn14 inh 95, Peg3 prom inh 86
CC(C)c1onc(C(=O)N2CCC3(CC2)OCCO3)c1[N+](=O)[O-]	none
O=C1NC(=S)NC(=O)C1=Cc1ccc(Br)s1	HIF-2a inh 79
O=C(CCc1nnc2ccc(NCc3ccc(F)cc3)nn12)N1CCC2(CC1)OCCO2	none
CC1CN=C(Nc2ccccc2)S1 (stereo not drawn)	none
COc1cccc(C(c2nnnn2C2CCCC2)N2CCC3(CC2)C(=O)NCN3c2ccccc2)c1OC (stereo not drawn)	none
C[C@H](CO)N1C[C@H](C)[C@@H](CN(C)C(=O)Oc2ccccc2)OCc2cnnn2CCCC1=O	none
Fc1ccc(C(OCCN2CCN(CCCc3ccccc3)CC2)c2ccc(F)cc2)cc1	Peg3 prom inh 67.3
CC(=O)O[C@@H]1CC[C@]2(C)C3CC[C@@]4(C)C(C[C@@H](O)[C@@H]4O)C3[C@@H](OC(C)=O)C[C@H]2C1 (stereo partly drawn)	none
O=[N+]([O-])c1ccc(CNCCc2ccccc2)cc1	TWEAK-Fn14 inh 98
Cc1cccc(-n2c(O)c(/C=C3/C(c4ccccc4)=Nc4ccccc43)c(=O)[nH]c2=O)c1	TWEAK-Fn14 inh 53
C=C(C)[C@@]12OC3(c4ccccc4)O[C@@H]1C1[C@@H]4O[C@]4(CO)[C@@H](O)[C@]4(O)C(=O)C(C)=C[C@H]4[C@@]1(O3)[C@H](C)[C@H]2OC(=O)/C=C/C=C/c1ccccc1 (stereo partly drawn)	KKLEB cytotox -53, CF NFkB block 54, Peg3 prom inh 100
COc1ccc(-c2nc3ccc(Br)cn3c2CC(=O)N2CCCC2)cc1OC	none (no result: KKLEB cytotox, CF NFkB block, Peg3 prom inh)
Cc1ccc(C(O)(C(=O)OC(C)C)C(O)c2ccccc2)cc1 (stereo not drawn)	none (no result: TROY signal inh, TWEAK-Fn14 inh, KKLEB cytotox, CF NFkB block, Peg3 prom inh)
O=c1[nH]c2ccccc2n1C1CCN(C(c2ccccc2OC(F)(F)F)c2nnnn2-c2ccc3c(c2)OCCO3)CC1 (stereo not drawn)	TWEAK-Fn14 inh 76.3, KKLEB cytotox -86.1, CF NFkB block 82.7, Peg3 prom inh 89.5
CCN(CC)c1ccc(CNCCc2ccc(F)cc2)cc1	Peg3 prom inh 64
Cc1ccccc1-n1c(O)c(/C=C2/C(c3ccccc3)=Nc3ccccc32)c(=O)[nH]c1=O	TWEAK-Fn14 inh 56, HIF-2a inh 64
Oc1cccc2nc3ccccc3nc12	none
C=CCOC(=O)c1ccccc1N	none
COc1ccc(C(=O)OC2CC[C@@]3(C)C4CCC5[C@]6(O)CC(O)[C@@]7(O)C(CN8CC(C)CCC8[C@@]7(C)O)[C@]6(O)C[C@@]53O[C@]24O)cc1OC (stereo partly drawn)	none
CC(C)(C)n1cc(C(=O)c2ccc3ccccc3c2O)cn1	TROY signal inh 83, TWEAK-Fn14 inh 88
Clc1ccc(CCNCc2ccncc2)c(Cl)c1	none
O=C(CCn1nc(-c2ccc(Cl)cc2)ccc1=O)N1CCC2(CC1)OCCO2	none
COc1cccc(C(c2nnnn2Cc2ccccc2)N2CCC(n3c(=O)[nH]c4ccccc43)CC2)c1OC (stereo not drawn)	KKLEB cytotox -75.1, CF NFkB block 86.9, Peg3 prom inh 73.5
O=C(Nc1cccc2ccccc12)N1Cc2ccccc2-n2nncc2C1	none
CCC1(CC)COP(=O)(OCC(Cl)CCl)OC1 (stereo not drawn)	none
COc1cccc(C(c2nnnn2-c2ccc3c(c2)OCCO3)N2CCC(n3c(=O)[nH]c4ccccc43)CC2)c1OC (stereo not drawn)	KKLEB cytotox -90.5, CF NFkB block 85.3
COC(=O)[C@]12OC[C@]34C([C@@H](O)[C@@H]1O)[C@]1(C)CC(=O)C(O)=C(C)[C@@H]1C[C@H]3OC(=O)[C@H](O)[C@@H]24 (stereo partly drawn)	TROY signal inh 78.7, TWEAK-Fn14 inh 95.2, HIF-2a inh 44.9

Assay outcomes from PubChem.
